From PubChem BioAssay

Test: small-molecule microarray binders of probe aLefty2, primary screen, biochemical, biotinylated probe, 635/667 nm fluorescence (AID 1094);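 further: score merges spot fluorescence near 667 nm with spot signal-to-noise ratio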
Settings: higher = more signal
`COc1cc2c(cc1O)C(c1ccc(CN3CCCC3)cc1)N(Cc1cc3c(cc1Br)OCO3)CC2` (stereo unspecified) gave a composite z-score of -0.0576.
`CCCC[C@@H]1C[C@H]1[C@@H](NC(=O)c1cccs1)c1ccccc1C(F)(F)F` gave a composite z-score of 0.0864.
In the case of `CCOC(=O)C1=C[C@@H](c2ccccc2)N(S(=O)(=O)c2ccc(C)cc2)[C@H]1c1ccc(OC)cc1`, the composite z-score is reported as 0.338.
For `C=CCC(OC(C)=O)[C@@H]1[C@@H](N(Cc2ccc(-c3cccc(C(F)(F)F)c3)o2)C(=O)Cc2ccc(OC)cc2)c2cc(OCCCO)ccc2N1C(=O)c1ccc(-c2ccccc2)cc1` (stereo partly specified), the composite z-score was -0.0436.
Work on `C=CC[C@@H](OC(=O)Nc1ccc(SC)cc1)c1ccc(O)c(F)c1` yielded a composite z-score of 0.0276.
`CCCCC=C[C@@H](NC(=O)OCc1ccccc1Cl)c1ccccc1` showed a composite z-score of 1.09.
Work on `C=CCC(OC(C)=O)[C@@H]1[C@@H](N(Cc2cccc3ccccc23)C(=O)Cc2ccc(OC)cc2)c2cc(OCCCO)ccc2N1C(=O)c1ccc(-c2ccccc2)cc1` (stereo partly specified) yielded a composite z-score of -0.206.
In the case of `CCCC=C(CCC)[C@@H](NP(=O)(c1ccccc1)c1ccccc1)c1ccc(-c2ccccc2)cc1`, the composite z-score is reported as 0.123.
In the case of `COCCCNC(=O)[C@@]1(CCC(=O)OC(C)(C)C)N=C(c2ccc(OCCCO)cc2)O[C@H]1c1ccccc1N=[N+]=[N-]`, the composite z-score is reported as 0.644.
`O=C(Cc1ccccc1)[C@H]1C2C=CCCC(c3ccccc3)=C2CN1Cc1ccccc1` (stereo partly specified) showed a composite z-score of -0.207.
Work on `COC(=O)[C@@]1(Cc2ccc(F)cc2)[C@H]2c3cc(C(=O)N4CCCC4)n(Cc4ccc(C)c(F)c4F)c3C[C@H]2CN1C(=O)c1ccccc1` yielded a composite z-score of 0.136.
Work on `COc1ccc(C#Cc2ccc3c(c2)[C@]2(C(=O)N3)[C@H](C(=O)O)[C@H]3C(=O)O[C@H](c4ccccc4)[C@H](c4ccccc4)N3[C@@H]2c2ccc(O)cc2)cc1` yielded a composite z-score of -0.0042.
Work on `CCC#CCN(Cc1ccccc1Br)[C@H](/C=C/C1CC1)[C@@H](O)Cc1ccccc1` yielded a composite z-score of 0.208.
Work on `COC(=O)[C@@]1(Cc2ccccc2)[C@H]2c3cc(C(=O)N(C)C)n(Cc4ccc(C)o4)c3C[C@H]2CN1C(=O)c1ccccc1` yielded a composite z-score of 0.746.
`CC(C)NC(=O)[C@@]1(C)c2ccccc2C(=O)N(Cc2ccc(OC(F)(F)F)cc2)[C@H]1c1ccc(CO)cc1` showed a composite z-score of -0.221.
Work on `COc1ccc([Si](C)(C)[C@@H]2[C@@H](CC(=O)N3CCC[C@H]3CO)O[C@]3(C(=O)N(Cc4cccc(N5C(=O)COc6ccccc65)c4)c4ccccc43)[C@H]2C)cc1` yielded a composite z-score of -0.0198.
Work on `CCCC[C@@H](O)C1=C(COC)C[C@H]2C(=O)N(C)C(=O)[C@H]2[C@H]1CO` yielded a composite z-score of -0.353.
With `COc1ccc([Si](C)(C)[C@@H]2[C@@H](CC(=O)N(CCO)Cc3ccccc3)O[C@]3(C(=O)N(Cc4cccc(N5CCCCC5=O)c4)c4ccccc43)[C@H]2C)cc1` the composite z-score was 0.232.
`COc1ccc(CCNC(=O)[C@@]2(Sc3ccc(C)cc3)CC(=O)N(Cc3ccccc3C(F)(F)F)[C@@H]2c2ccc(CO)cc2I)cc1` gave a composite z-score of -0.0668.
`[N-]=[N+]=Nc1ccccc1[C@@H]1OC(c2ccc(OCCCO)cc2)=N[C@]1(Cc1ccccc1)C(=O)N1CCCCC1` showed a composite z-score of 0.0277.
With `Cc1ccc(S[C@]2(C(=O)NCc3ccccc3)CC(=O)N(C3CCCCC3)[C@@H]2c2ccc(CO)cc2I)cc1` the composite z-score was -0.0948.
Compound `COc1ccc([Si](C)(C)[C@H]2[C@H](CC(=O)N(CCO)Cc3ccccc3)O[C@@]3(C(=O)N(C)c4c(Br)cc(C)cc43)[C@@H]2C)cc1` has a composite z-score of 0.0256.
`[N-]=[N+]=Nc1ccccc1[C@@H]1OC(c2ccc(OCCCO)cc2)=N[C@]1(Cc1ccccc1)C(=O)O` gave a composite z-score of 0.106.
In the case of `CCCC1(C(=O)OC)C=C2C(=C(C)C(=O)C2C)CN1` (stereo unspecified), the composite z-score is reported as 0.0932.
`COCC(=C=CC[C@H](O)c1ccccc1OCCO)C[C@H](O)c1ccccn1` showed a composite z-score of -0.138.
Compound `Oc1ccc2cc[n+](Cc3cc4c(cc3Br)OCO4)cc2c1` has a composite z-score of 0.0894.
`CC(C)[Si]1(C(C)C)OCc2cc(C3CC3)nc(-c3ccc(Oc4ccccc4)cc3)c21` gave a composite z-score of -0.13.
`[N-]=[N+]=Nc1ccccc1C[C@]1(C(=O)N2CCOCC2)COC(c2ccc(OCCCO)cc2)=N1` showed a composite z-score of 0.0446.
Work on `[N-]=[N+]=Nc1ccccc1C[C@@]1(C(=O)NCCN2CCOCC2)N=C(c2ccc(OCCCO)cc2)O[C@@H]1c1ccccc1N=[N+]=[N-]` yielded a composite z-score of 0.0672.
Compound `CCCCC(CC)C(O)C1C=CC2C(=O)N(C)C(=O)C2N1Nc1ccccc1` (stereo unspecified) has a composite z-score of -0.121.
With `O=C1N(CCS(=O)(=O)c2ccccc2)c2ccccc2[C@H]2OC(c3ccc(OCCCO)cc3)=N[C@@]12Cc1ccccc1` the composite z-score was 0.507.
`COc1ccc(C#Cc2ccc3c(c2)[C@]2(C(=O)N3)[C@H](c3ccc(O)cc3)N3[C@H](c4ccccc4)[C@H](c4ccccc4)OC(=O)[C@H]3[C@@H]2C(=O)Nc2nc3ccccc3s2)cc1` showed a composite z-score of 0.334.
`CCOc1cc(C(O)C2C=CC3C(=O)NC(=O)C3N2Nc2ccc(Cl)cc2Cl)ccc1O` (stereo unspecified) showed a composite z-score of 0.0717.
`Cc1ccc(S[C@]2(C(=O)NCC(F)(F)F)CC(=O)N(Cc3cc(C(F)(F)F)cc(C(F)(F)F)c3)[C@@H]2c2ccc(CO)cc2I)cc1` gave a composite z-score of -0.054.
With `C=CCC(OC(C)=O)[C@@H]1[C@@H](N(Cc2cc3ccccc3o2)C(=O)Cc2ccc(F)cc2)c2cc(OCCCO)ccc2N1C(=O)Cc1ccc2ccccc2c1` (stereo partly specified) the composite z-score was -0.0736.
With `CO[C@H]1O[C@H](CO)[C@@H](OC(=O)Nc2ccccc2)[C@H](OC(=O)c2cc3ccccc3[nH]2)[C@H]1OC(=O)c1cc2ccccc2[nH]1` the composite z-score was -0.0107.
